Measurements from PubChem BioAssay AID2435 (The Scripps Research Institute Molecular Screening Center, 2010).
The campaign covered roughly 320,000 compounds. About 1,000 (0.31%) were called active. The entries come from a sample that favours actives as a whole. A number with no mark means an inactive call.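 How the source made its calls: active means activation above the mean of all tested compounds plus 3 SD, cutoff set per screening run (cut at about 20% in these data); inactive means the rest.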

Target: Oxytocin receptor (Homo sapiens) (UniProt P30559)
Test: human OXTR agonists, primary screen, fluorescence, CHO-OTR cells, Fluo-8 calcium (AID 2435);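 further: peak over basal fluorescence ratio from a 100 s FLIPR kinetic read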
Details: Fluo-8 calcium fluorescence, at 3 µM, active compounds read high, normalized: DMSO 0%, oxytocin 100%

Oxytocin receptor (Homo sapiens), sequence (P30559 whole entry, looked up): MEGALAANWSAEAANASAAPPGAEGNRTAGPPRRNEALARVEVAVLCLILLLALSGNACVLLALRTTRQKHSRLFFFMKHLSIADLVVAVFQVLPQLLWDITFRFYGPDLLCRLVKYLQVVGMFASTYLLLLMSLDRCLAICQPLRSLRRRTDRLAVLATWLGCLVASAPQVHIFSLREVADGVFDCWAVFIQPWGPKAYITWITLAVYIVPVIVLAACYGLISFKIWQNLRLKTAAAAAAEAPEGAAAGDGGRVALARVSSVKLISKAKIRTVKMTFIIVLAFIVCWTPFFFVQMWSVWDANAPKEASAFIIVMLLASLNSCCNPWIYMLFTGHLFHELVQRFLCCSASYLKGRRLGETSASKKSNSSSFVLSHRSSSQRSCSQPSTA

| SMILES | activation |
| --- | --- |
| C=CCOc1cccc(C2C(C(=O)c3ccc(C)o3)=C(O)C(=O)N2CCCn2ccnc2)c1 (configuration not stated) | -0.44% |
| COc1ccc(NS(=O)(=O)c2ccc(Oc3c(C#N)cccc3C#N)cc2)cc1 | 21.2% (active) |
| COCCCNC(=S)NC(=O)c1ccccc1 | 0.86% |
| O=C(Nc1ccc(S(=O)(=O)Nc2ncccn2)cc1)C12CC3CC(CC(C3)C1)C2 | -0.32% |
| CCCn1nc2cc(C(=O)NCc3ccccc3)ccc2c1OCC | -2.12% |
| S=C(NCC1COc2ccccc2O1)Nc1ccc(Br)cc1 (configuration not stated) | 6.93% |
| COc1cc(OC)c(N2CC(C(=O)Nc3cc(Cl)ccc3N3CCOCC3)CC2=O)cc1Cl (configuration not stated) | 10.6% |
| C=CCSc1nc2c(c(=O)[nH]c(=O)n2C)n1Cc1ccccc1 | -0.23% |
| CN1C(=O)c2cccc3c(N)ccc(c23)C1=O | 84.9% (active) |
| O=C(CSc1nc2ncccc2[nH]1)Nc1ccc2c(c1)OCCO2 | -2.32% |
| NS(=O)(=O)c1ccc(CNC(=O)c2cccc(S(=O)(=O)N3CCc4ccccc43)c2)cc1 | -0.73% |
| CC(C)[C@H](NC(=O)N1CCn2c1nc1ccccc12)C(=O)NCc1ccc2c(c1)OCO2 | -1.49% |
| CC1=CC=CC2=N/C(=N\S(=O)(=O)c3ccc(F)cc3F)c3ccccc3CN12 | -2.27% |
| COc1cccc(CNCCc2c[nH]c3ccccc23)c1OCc1ccccc1F | 23.9% (active) |
| CCOC(=O)N1CCN(C(=O)CSc2nc(=O)n3cccc(C)c3n2)CC1 | -0.13% |
| COc1ccc(NC(=O)Cn2nnc(C(=O)NCCc3ccc(OC)c(OC)c3)c2N)cc1 | -0.34% |
| Cc1nn(Cc2ccccc2)c(C)c1CNC(=O)c1ccc(F)c(S(=O)(=O)N2CCOCC2)c1 | 3.05% |
| CCOc1ccc(C2=CC(c3ccccc3)n3ncnc3N2)cc1 (configuration not stated) | -2.25% |
| Cn1cccc1C1(C(F)(F)F)NCCNC1=O (configuration not stated) | 1.22% |
| CCCCCCCCCCOC(=O)Cn1c(COc2cccc(OC)c2)[n+](C)c2ccccc21 | 21.5% (active) |
| CC1(C)CC[C@]2(C(=O)O)CC[C@]3(C)C(=CCC4[C@@]5(C)CC[C@H](O)C(C)(C)C5[C@H](O)C[C@]43C)[C@@H]2C1 (some centres not stated) | 2.18% |
| Cc1ccc(OCC(=O)NCCCNC(=O)c2ccco2)cc1C | 0.98% |

| SMILES | activation |
| --- | --- |
| O=C(OCCN=C1NS(=O)(=O)c2ccccc21)c1cccc([N+](=O)[O-])c1 | 1.88% |
| COc1cc(OC)c(-n2c(C)cc(C=O)c2C)cc1Cl | -0.29% |
| CCCN(CC(=O)Nc1ccccc1OC)C(=O)CCC(=O)c1ccc(F)cc1 | -2.01% |
| COc1cccc(CNC(=O)c2nnn(CC(=O)Nc3cc(Cl)ccc3C)c2N)c1 | 2.37% |
| CC(C)Oc1c(Br)cc(Br)cc1/C=N/NC(N)=S | -1.11% |
| O=C(NCc1ccccc1)C(c1ccccc1)N(C(=O)c1csnn1)c1ccc(F)cc1 (configuration not stated) | 1.2% |
| Cc1onc(-c2ccccc2)c1C(=O)Nc1ccccc1C#N | -1.5% |
| CC1CCN(c2c(NCc3ccc(C(=O)NCc4ccccc4)cc3)c(=O)c2=O)CC1 | 0.21% |
| CCCCCCCCCCCCC(NC(C)=O)(C(=O)OCC)C(=O)OCC | 1.74% |
| CN(C(=O)CN(CCO)CC(=O)N(C)C(C)(C)Cc1ccccc1)C(C)(C)Cc1ccccc1 | 50.2% (active) |
| COc1ccc(C2C=C(c3ccc(Br)cc3)Nc3nc(NS(C)(=O)=O)nn32)cc1 (configuration not stated) | 20.5% (active) |
| O=C(NC(Nc1nc2ccc([N+](=O)[O-])cc2s1)(C(F)(F)F)C(F)(F)F)c1ccccc1 | 20% (active) |
| CN(C)CCCN(C(=O)c1ccc(S(=O)(=O)N2CCCCCC2)cc1)c1nc2ccc(Br)cc2s1 | 20.8% (active) |
| COc1cc(NC(=O)NCC2CCN(Cc3ccc(C)cc3)CC2)cc(OC)c1OC | 1.34% |
| Cc1cc2nc3c(=O)n(Cc4ccccc4)c(=O)[nH]c3nc2cc1N | 52.9% (active) |
| CCC(C(=O)OCC(=O)Nc1ccc(C(=O)Nc2ccc(OC)cc2)cc1)c1ccccc1 (configuration not stated) | 5.16% |
| C/C(=N\NS(=O)(=O)c1ccc(Cl)cc1)c1ccc(NC(=O)c2ccco2)cc1 | 24.5% (active) |
| Cc1ccc(S(=O)(=O)N2CCN(C(=O)N3CCOCC3)CC2)c(C)c1 | 0.27% |
| CC1(C)CC[C@@]2(C(=O)O)C(C1)C1=CCC3[C@@]4(C)CC[C@H](O)C(C)(C)C4CC[C@@]3(C)[C@]1(C)C[C@H]2O (some centres not stated) | 30.7% (active) |
| Cn1c2ccccc2c(=O)c2c(O)cccc21 | -1.89% |
| CC(C)(C)NCC(O)COc1cccc2[nH]c(=O)[nH]c12 (configuration not stated) | -0.01% |
| Cc1ccccc1N1CC(C(=O)Nc2ccc(S(=O)(=O)N3CCCC3)cc2)CC1=O (configuration not stated) | 1.72% |

| SMILES | activation |
| --- | --- |
| CCOc1cc(-c2cc(-c3ccc(NC(C)=O)cc3)nc(N)c2C#N)ccc1O | 1.58% |
| CC(Oc1cccc(Cl)c1)C(=O)Nc1ccc(S(=O)(=O)Nc2ncccn2)cc1 (configuration not stated) | 1.17% |
| Nc1ccc2nc3c(=O)[nH]c(=S)[nH]c3nc2c1 | 35.4% (active) |
| CCN(CC)CCC(c1cc(OC)c(OC)c(OC)c1)c1c(OC)cc(OC)c2c(-c3ccccc3)cc(=O)oc12 (configuration not stated) | 2.08% |
| O=C1/C(=C\c2ccsc2)NC(=S)N1c1ccccc1 | 0.14% |
| O=C(NCc1ccncc1)C(=O)NCC1OCCN1S(=O)(=O)c1ccc(Br)cc1 (configuration not stated) | 0.38% |
| COc1ccc(/C=C2\SC(=S)N(CCC(=O)Nc3cccc(C(=O)O)c3)C2=O)cc1OC | -0.74% |
| CCOC(=O)N1CCN(C(=O)C2CC(c3ccc(F)cc3)=NO2)CC1 (configuration not stated) | 0.22% |
| Cc1ccc(OCC(=O)NNC(=S)NCc2ccccc2)cc1 | -1.15% |
| COC(=O)Cc1cc(=O)oc2c(C)c(O)ccc12 | 3.75% |
| CCn1cc(CCC(=O)NCc2ccc(F)cc2)c2ccccc21 | -1.14% |
| Cc1cc2nc3n(c2cc1C)CC1CC(C(=O)NCCC(C)C)N(C)C31 (configuration not stated) | 0.52% |
| COc1ccc(N2CCN(C(=O)[C@@H](NC(=O)c3cc(OC)cc(OC)c3)C(C)C)CC2)cc1 | -0.71% |
| COC(=O)c1ccc(OCC(O)CN(CCO)CC(O)Cn2ccc3ccccc32)cc1 (configuration not stated) | 3.04% |
| CNC(=O)c1csc(Cc2c(Cl)sc3ccc(Cl)cc23)n1 | -2.05% |
| Cc1ccc(-c2nn(-c3ccccc3)cc2C(=O)NC2CCC(O)CC2)cc1 (configuration not stated) | 0.66% |
| OCCN(Cc1ccccc1)Cc1ccc(Cl)cc1 | -0.86% |
| N#CCCN(C(=O)COC(=O)c1ccc2c(c1)OCCO2)c1ccccc1 | 1.54% |
| Cc1ccccc1CCNC(=O)C1CCC(=O)N(Cc2ccc(Cl)cc2)C1 (configuration not stated) | -1.42% |
| O=c1c2ccccc2nc2n1C(CSc1ccc(Cl)cc1)CN2 (configuration not stated) | 25.6% (active) |
| CNC[C@H](CC1CCCCC1)NC[C@H](NCCC1CCCC1)[C@H](C)O | 3.53% |
| CCOc1ncccc1C(=O)NCCc1ccc(OC)cc1 | -1.34% |

| SMILES | activation |
| --- | --- |
| CCOc1ccc(CCNC(=O)C2CCN(c3ccc(N4CCOCC4)nn3)CC2)cc1OCC | -0.01% |
| CCOc1ccc(C)cc1S(=O)(=O)NC1CCCCCC1 | -1.02% |
| O=C(CN1C(=O)NC2(CCCCC2)C1=O)NCCc1c[nH]c2ccccc12 | 0.26% |
| CN(C)CCCN(C(=O)c1ccc(S(=O)(=O)N2CCCc3ccccc32)cc1)c1nc2ccc(F)cc2s1 | 15.5% |
| c1ccc(C2CNCc3c2ccc2ccccc32)cc1 (configuration not stated) | 22.4% (active) |
| Cc1ccc(C(=O)NC(=S)Nc2ccccc2C)cc1 | -1.72% |
| O=C(c1ccco1)N1CCN(C(=O)C2CC(c3ccc(Cl)c(Cl)c3)=NO2)CC1 (configuration not stated) | 5.71% |
| Cc1cccc(CN2CCC(CNC(=O)Nc3ccc(F)c(Cl)c3)CC2)c1 | 28.2% (active) |
| COCCNC(=O)NC(=O)COC(=O)C1(c2ccc(Cl)cc2)CC1 | -1.47% |
| NC(=O)C1=C[C@H](c2csc3ccccc23)C[C@H](OCc2ccc(CO)cc2)O1 | 25.9% (active) |
| O=C(C1CCCO1)N(Cc1ccccc1)c1ccccc1 (configuration not stated) | -1.09% |
| Cc1nc(-c2ccccc2)cn2c1nc1ccccc12 | -2.1% |
| COc1ccc(OCCCn2cccc2/C=C2/C(=N)N3OC(C)=CC3=NC2=O)cc1 | 1.35% |
| Cc1ccc(S(=O)(=O)N2CCN(C(=O)Cc3sc(C)nc3-c3ccc(F)cc3)CC2)c(C)c1 | -2.3% |
| COC(=O)c1ccc(COC(=O)C2CCN(S(=O)(=O)c3c(Cl)cccc3Cl)CC2)o1 | 0.45% |
| Nc1ncnc2c1ncn2[C@@H]1O[C@H](CNCc2cccn2-c2nccs2)[C@@H](O)[C@H]1O | -0.14% |
| COc1cc(OC)cc(C(=O)N[C@H](C(=O)OCC(=O)NC(C)c2ccccc2)C(C)C)c1 (some centres not stated) | 76.7% (active) |
| COc1ccc(OC)c(NC(=S)N2CCc3ccccc3C2)c1 | -1.2% |
| COc1ccccc1NC(=O)CCCc1c[nH]c2ccccc12 | -0.34% |
| COc1ccc(NS(=O)(=O)c2ccc(NC(=S)NC(=O)CC(C)C)cc2)cc1 | 22.5% (active) |
| Cc1ccc(C(=O)NNC(=O)C(C)Oc2ccc3ccccc3c2)o1 (configuration not stated) | 1.07% |
